Laboratory results published in the supplement of paper PMC3334620.
Over roughly 33,000 sequences, “E-score (-0.5 to 0.5)” has its median near -0.012; the highest 2% begin near 0.27. The entries come from a sample that favours the highest values as a whole.

molecular target: T1, Vhr1 (UniProt P40522); experiment: PBM E-score (8-mer binding enrichment) (E-score (-0.5 to 0.5)); higher = stronger / more preferred TF binding; conditions: protein concentration: 200 nM; construct: GST-full length
T1 sequence: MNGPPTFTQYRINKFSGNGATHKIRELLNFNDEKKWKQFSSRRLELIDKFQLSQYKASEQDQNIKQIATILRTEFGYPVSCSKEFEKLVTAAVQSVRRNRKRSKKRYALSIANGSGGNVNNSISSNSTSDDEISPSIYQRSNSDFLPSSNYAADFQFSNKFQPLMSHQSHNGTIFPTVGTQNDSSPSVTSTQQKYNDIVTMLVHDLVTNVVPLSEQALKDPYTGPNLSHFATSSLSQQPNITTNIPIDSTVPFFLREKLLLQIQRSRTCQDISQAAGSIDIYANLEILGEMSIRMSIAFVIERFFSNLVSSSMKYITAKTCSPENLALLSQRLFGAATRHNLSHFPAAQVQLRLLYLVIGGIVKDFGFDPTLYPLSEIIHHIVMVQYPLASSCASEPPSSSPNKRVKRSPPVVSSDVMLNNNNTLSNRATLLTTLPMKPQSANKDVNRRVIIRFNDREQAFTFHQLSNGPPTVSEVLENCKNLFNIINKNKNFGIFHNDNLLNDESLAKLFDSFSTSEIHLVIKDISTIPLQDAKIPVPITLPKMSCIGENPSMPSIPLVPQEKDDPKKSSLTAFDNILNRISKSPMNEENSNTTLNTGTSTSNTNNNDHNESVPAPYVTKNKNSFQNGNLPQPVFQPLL
Summary of the method: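 PURExpress in vitro transcription/translation supplied GST-tagged yeast transcription factors, either full-length or DNA-binding domain. Applied at about 100-200 nM to universal all-10-mer Agilent arrays double-stranded by primer extension, the bound protein was detected with fluorescent anti-GST. E-scores, modified Wilcoxon-Mann-Whitney statistics, were given by the Universal PBM Analysis Suite to ungapped eight-base words pooled with their reverse complements after masliner normalisation.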

Sequence | PBM E-score
CAACTCCG | -0.0132
GCCCCACC | 0.265
CCAGCCAA | -0.119
ACCCATAT | 0.296
CGTGATTA | 0.236
CTGAGCCA | 0.247
AGCCATGC | 0.128
CTTAGTCC | 0.0119
AAATCAGC | 0.121
AAGTCACG | 0.336
GAGTCGGA | 0.416
ATGTCTCG | 0.135
ACACTCAC | 0.281
GACTCAAC | 0.42
CTCTCATC | -0.131
TAGAGGGA | -0.0999
ACTCAGTG | 0.245
AATTCACG | -0.0883
ATAATATG | 0.206
ATGTGTCG | 0.29
AGGATGGC | 0.124
CGCGATTC | 0.278
TATAGGAA | 0.0238
ACGCGAAA | -0.0435
AGGATCTC | -0.119

Sequence | PBM E-score
AAAGTCAC | 0.246
AGTCGAGA | 0.0118
CGCGGGAA | 0.105
ACTTGGGA | -0.155
GTACTCAC | 0.263
CAATCCTG | 0.122
GTCACAGA | 0.157
GTTTGAAA | -0.0935
TACGGCGA | 0.0569
CCCGGACG | -0.133
AATCAAGT | 0.174
CCCTTAAC | -0.168
AATCCATT | 0.113
GCTAATCA | 0.262
ACTCGGAT | 0.186
ACTGATTG | -0.00926
AGTCGCAG | 0.24
CGTCCCAC | 0.0371
CCTATCAA | -0.182
CAAGACGA | -0.109
AACGTCAA | -0.269
ATGAGTAG | 0.189
AAGGGTGC | -0.0494
GACATCAC | 0.0237
CCCCGCGG | 0.0864

Sequence | PBM E-score
CACGAGTG | -0.0364
ATGATTCG | 0.412
GGTGGGAA | 0.04
AACTCCTA | 0.017
ACTTGCGA | 0.0242
GGCGGGAA | -0.0569
ACCGTTGC | -0.0641
GTCAGGTA | 0.126
AGTGACTA | 0.367
ACTCACGC | 0.366
ACTCCAGA | 0.0505
CAAGCGTG | -0.00913
ACTGGCCT | -0.135
AATCACAT | 0.17
AGTCCACT | -0.158
AGCCGCGG | 0.178
GTCGTCTA | -0.0586
ACGTCCAT | -0.123
CGTAGTAA | -0.095
CAGAATGA | 0.0955
GTAGCATA | 0.079
CGTCGCGA | 0.181
AGAGACTC | 0.222
AACCCACC | 0.313
TACGCCAA | -0.241

Sequence | PBM E-score
ATGCCTGA | 0.0818
GACTACTA | 0.328
CGGAGATC | -0.0653
CCATATCA | 0.0898
CAGGAATG | 0.0121
CCTCACGC | 0.0696
CATAGAAA | 0.102
GAGGGTGA | 0.153
AGGAATCA | 0.28
AAAAGCCA | -0.0583
CGTCACAG | 0.152
CCGTTCAG | -0.184
CTCCCCGA | -0.116
AAGGCCCT | -0.164
ACTATCAT | 0.251
TAGTGTGA | 0.088
AGCTCTAA | -0.127
GATCACGC | 0.193
ATTGACTA | 0.236
CACTACCA | 0.208
ACTTTTAT | -0.304
ACCTCACG | -0.0286
ATGTGTGG | 0.08
CTTGGCCA | -0.0546
TAGATTCA | -0.0459

Sequence | PBM E-score
AGAGCCCT | -0.165
AGTCGCAC | 0.296
AGAACGAC | 0.00162
CCCTTCTA | -0.218
CAGACTCA | 0.27
AGCACAGG | 0.00375
AGTCATTA | 0.368
ACTAGACG | -0.048
CTGGGCTC | -0.135
GGTTTCTA | -0.122
ACCTTCTG | 0.167
AGTGTGAT | 0.296
CAGTTGCG | 0.107
TCATAACA | 0.272
GACGAGTC | 0.276
AGGGGTGA | -0.0936
GTTAGTTA | 0.137
ATTATACA | 0.00881
ATCCATCG | 0.0134
GCGGGTCA | 0.308
GACTACTC | 0.31
ACGAATCT | -0.0246
AGTGCGCA | 0.112
CTGATTGC | 0.035
GAACTAGC | -0.118

Sequence | PBM E-score
CCGCCTTC | 0.0298
GAGTGTGA | 0.278
GGTGACCA | -0.0328
AAGCCTCG | 0.00094
GCAATCGA | -0.0515
GACACCTC | 0.0308
TCTCACAA | 0.0793
CTGTGTTA | 0.169
AGTCTAAG | -0.0818
CCTGACTA | 0.391
ATTCACAG | -0.0154
ATTATACC | 0.112
CGCGTACG | 0.0931
GTACATAC | 0.119
GTAATCAC | 0.198
AACCCCTA | -0.0392
AGTGTCGC | 0.138
AGTTGCAT | -0.0357
AGGGCTCC | -0.358
ATATATCA | 0.0989
GCGACTCC | 0.414
ACCCTCCT | -0.116
CAGCAAGA | -0.0328
CTGACTGC | 0.298
CATCATGC | 0.201

Sequence | PBM E-score
CTTATCGC | -0.0118
AGTCATTG | 0.389
CGCTTAAC | -0.225
GGCGAAGA | -0.152
CGTCATGC | 0.0219
ATGGGTGA | 0.322
AATGAGTA | 0.223
AAGAAAGT | -0.0406
CACTCCAC | 0.0458
CATGCATG | 0.117
AATCACAA | 0.187
ACGACTTA | -0.0824
AGATGGGC | -0.0228
CGGCGGGC | 0.221
ACTCCACG | -0.104
AAGAGGAT | -0.0743
GCTAAACA | -0.0852
CTTAATCA | 0.214
GTGGTAAC | -0.0602
CAGAATCA | 0.313
CAAGCTCG | 0.0842
GATAATCA | 0.301
GATGGGTA | 0.285
CCTAGTCA | 0.309
TGACTAAA | 0.326

Sequence | PBM E-score
AGCGGCTC | -0.0971
AGTGAGTC | 0.466
CTACGCCC | 0.0207
ACGAGTTG | 0.0198
AGGGTGGG | 0.282
GTCATGAA | 0.257
CCACTCAA | 0.133
ATTAGTTA | 0.143
TATAGTAA | 0.15
ACCGCCAC | 0.0902
AGGTTCAA | 0.0239
GAAGATAA | -0.0175
TCACCCAA | 0.177
ACACGACT | 0.277
CCGTGTTC | 0.271
CATTGGCG | 0.00375
GTCACCGA | 0.256
AACTCGCA | -0.0141
AAGACTAA | 0.116
GAGTGCGC | -0.0251
TGCCACAA | 0.0692
AGCTTGTA | -0.0135
CACACACC | 0.235
ATATACTA | 0.257
GATCAGGC | -0.00147

Sequence | PBM E-score
GGTCACCA | -0.102
AAGAATGG | -0.12
ACTGTTGG | 0.034
ATGGCTCA | 0.293
AACTCGGA | 0.0616
GACTAAGA | 0.0912
AGGATGAT | 0.309
GCGACCCC | 0.0605
CCTTGCGA | -0.0209
ATGACTAA | 0.42
AATCATGT | 0.389
AGAAAATG | -0.163
GTGACCCA | 0.267
TAAGCCTA | -0.259
CGAGCTCC | -0.102
GTGACTAA | 0.428
AAAATCTT | -0.316
CACGACTC | 0.378
GACTATAC | 0.322
CGGACTTA | -0.189
CGCGAGTC | 0.355
CTGACTTA | 0.187
ACTATAGC | 0.00988
ACTCGCTC | 0.282
AGTCTGAC | 0.148

Sequence | PBM E-score
GAGGTGTA | -0.038
GCATTCCA | -0.177
ATTCATAG | 0.0981
GAGTATGA | 0.228
GCTTGCGA | 0.295
CCCGACTC | 0.426
ACTACTAT | 0.325
TAATCAGA | 0.146
ACATAGTC | 0.272
AATGACTA | 0.353
GTAGGGTA | 0.0298
ACGACTTC | 0.0846
GCCGCCCA | 0.128
GGGAGTTA | -0.144
TACTAACA | 0.145
GATAGTCA | 0.357
ACGTCACC | -0.0531
CGTCACAC | -0.021
GCTAGTCA | 0.284
CACCCGCG | 0.218
AACATCTA | -0.152
CATCCATC | 0.0866
TGACAGCA | 0.127
CACTATGA | 0.173
CCATTCGC | 0.109

Sequence | PBM E-score
TAGTTAAA | 0.0419
ACTGACTC | 0.421
CGATGGGA | -0.0641
CATGACTA | 0.458
AACGGTTG | 0.038
AATTCTTC | -0.211
AGTCATAA | 0.344
GGTCACGA | 0.09
AACTGCTG | -0.0272
AGGCTGGC | 0.00081
GCTTAGGA | -0.0935
CATCATCC | 0.119
ATGAAGCG | -0.136
CATCGATC | 0.016
ACACATAG | 0.102
ACTCGCGA | 0.227
ACATATCG | 0.191
CGACTACG | 0.188
TCCGACAA | -0.0624
CCCACCCC | 0.389
TCTTCACA | 0.0437
AGTGATAG | -0.0174
AACCGCGT | 0.0481
GATCATCC | 0.141
AGACACAT | 0.0642

Sequence | PBM E-score
CCTTGACC | -0.111
GATAGTCC | 0.0259
GACTCATA | 0.388
CGCCTATA | -0.135
GCGTTAAA | -0.0751
CAGATAAG | -0.0755
GTTGAGTA | 0.147
ACATTTAT | -0.0139
AGCGATTC | 0.168
AATTGAGT | 0.272
GCTGCCAA | -0.0372
CTACTCAG | 0.153
TAAGTACA | -0.0281
TAGTCACA | 0.394
ATCATGAG | 0.235
GTCACCCA | 0.311
ACGACTGG | 0.0415
GACCCACA | 0.284
